# Measured values from PubChem BioAssay.
# Inconclusive results are not listed. Active and inactive are the calls of the source. Cut-off read from the data, not from the text of the source, unless noted: active = inhibition above about 80%; inactive = the rest.
# What was measured:
# [1] = compounds altering HSF1 focus formation in cells – imaging, Selleck Cancer Library (AID 1347162; in the data active = plate-normalised HSF1 focus index below about 0.46); settings: human cells, HSF1 nuclear foci imaging, at 10 µM; SSMD: measured here: HSF1 foci SSMD mean; cell count: measured here: cell number; plate-normalised HSF1 focus index: stronger effect = lower value
# [2] = viability loss in pontine glioma line – cell-based, SU-DIPG-XIII, MIPE5.0, CellTiter-Glo, qHTS, dose response (AID 1347064; cut-off not given, nearly all actives have AC50 up to about 23 µM;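 for AC50: cells exposed to compound for 48 hours before the viability read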); settings: CellTiter-Glo ATP luminescence
# [3] = biological target: NAD(+) hydrolase SARM1 (Homo sapiens) (UniProt Q6SZW1); assay: blocking NAD cleavage by SARM1 SAM-TIR – cell lysate, NAD-Glo luminescence (AID 1508614;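 active = compound whose remaining NAD level is above about 45 nM, limit read from the data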;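 note: higher remaining NAD means stronger inhibition of SARM1 NADase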); settings: SAM-TIR HEK293T lysate NADase, at 1 µM, stronger effect = higher value
# Chain of NAD(+) hydrolase SARM1 (Homo sapiens) (Q6SZW1 whole entry, looked up): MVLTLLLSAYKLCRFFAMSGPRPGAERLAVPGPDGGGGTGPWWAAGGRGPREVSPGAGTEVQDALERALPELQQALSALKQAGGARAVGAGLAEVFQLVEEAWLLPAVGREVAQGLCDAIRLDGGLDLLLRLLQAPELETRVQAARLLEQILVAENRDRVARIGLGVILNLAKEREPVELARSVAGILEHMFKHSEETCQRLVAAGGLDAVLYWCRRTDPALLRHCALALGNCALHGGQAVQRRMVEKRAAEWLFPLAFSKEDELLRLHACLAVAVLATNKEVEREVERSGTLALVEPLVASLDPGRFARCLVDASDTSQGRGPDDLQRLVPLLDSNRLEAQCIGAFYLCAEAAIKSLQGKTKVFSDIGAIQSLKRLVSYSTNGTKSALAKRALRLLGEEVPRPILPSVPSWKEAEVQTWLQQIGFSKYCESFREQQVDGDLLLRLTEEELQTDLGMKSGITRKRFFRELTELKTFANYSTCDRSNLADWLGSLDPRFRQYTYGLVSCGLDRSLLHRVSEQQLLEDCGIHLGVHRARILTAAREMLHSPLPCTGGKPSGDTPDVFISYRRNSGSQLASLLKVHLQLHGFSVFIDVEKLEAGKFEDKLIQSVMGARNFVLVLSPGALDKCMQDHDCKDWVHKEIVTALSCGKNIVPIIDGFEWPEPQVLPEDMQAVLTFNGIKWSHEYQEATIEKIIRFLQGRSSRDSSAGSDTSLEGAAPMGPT
# [4] = biological target: ATP-dependent translocase ABCB1 (Homo sapiens) (UniProt P08183); assay: P-glycoprotein substrate transport blockade – cell-based (AID 377; in the data active = fluorescence slope change above about 50%); settings: MDR1-expressing cells, fluorescent substrate accumulation slope; stronger effect = higher value; concentration not given here
# Chain of ATP-dependent translocase ABCB1 (Homo sapiens) (P08183 whole entry, looked up): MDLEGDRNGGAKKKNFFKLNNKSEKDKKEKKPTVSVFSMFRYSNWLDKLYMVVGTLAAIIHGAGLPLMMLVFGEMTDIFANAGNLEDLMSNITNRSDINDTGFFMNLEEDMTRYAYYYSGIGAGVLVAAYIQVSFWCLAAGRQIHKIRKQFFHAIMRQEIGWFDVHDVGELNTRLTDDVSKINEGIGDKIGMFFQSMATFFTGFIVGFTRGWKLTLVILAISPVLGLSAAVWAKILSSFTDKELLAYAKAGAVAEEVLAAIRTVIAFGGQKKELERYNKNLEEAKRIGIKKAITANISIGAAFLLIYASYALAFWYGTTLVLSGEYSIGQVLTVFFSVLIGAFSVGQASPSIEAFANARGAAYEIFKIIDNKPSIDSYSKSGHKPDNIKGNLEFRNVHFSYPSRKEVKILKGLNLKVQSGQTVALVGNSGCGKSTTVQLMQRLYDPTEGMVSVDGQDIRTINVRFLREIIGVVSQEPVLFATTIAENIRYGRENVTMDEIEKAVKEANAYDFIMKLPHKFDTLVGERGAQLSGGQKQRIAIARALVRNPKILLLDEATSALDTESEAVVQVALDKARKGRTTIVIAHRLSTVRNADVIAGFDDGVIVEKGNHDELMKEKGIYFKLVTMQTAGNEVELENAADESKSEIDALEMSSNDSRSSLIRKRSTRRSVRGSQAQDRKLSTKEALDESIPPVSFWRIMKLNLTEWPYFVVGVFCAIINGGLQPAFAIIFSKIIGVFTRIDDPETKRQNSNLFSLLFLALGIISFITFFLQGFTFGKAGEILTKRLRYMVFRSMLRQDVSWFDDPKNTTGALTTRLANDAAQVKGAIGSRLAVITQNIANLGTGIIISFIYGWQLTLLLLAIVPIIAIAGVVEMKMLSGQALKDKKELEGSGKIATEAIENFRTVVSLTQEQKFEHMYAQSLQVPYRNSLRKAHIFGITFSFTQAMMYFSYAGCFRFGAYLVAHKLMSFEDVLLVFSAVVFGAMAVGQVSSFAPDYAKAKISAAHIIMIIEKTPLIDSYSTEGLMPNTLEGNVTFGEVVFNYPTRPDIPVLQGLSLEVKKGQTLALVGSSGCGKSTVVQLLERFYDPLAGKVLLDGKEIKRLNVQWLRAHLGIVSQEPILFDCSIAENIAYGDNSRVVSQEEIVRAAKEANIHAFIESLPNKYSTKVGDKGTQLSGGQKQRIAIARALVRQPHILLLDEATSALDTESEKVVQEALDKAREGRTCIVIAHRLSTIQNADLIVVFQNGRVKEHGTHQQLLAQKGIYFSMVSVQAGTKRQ
# [5] = compounds altering viability of human ES cells (AID 493140; call rule not given here;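 note: cells exposed to compounds for four days before counting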); settings: human embryonic stem cell survival screen; stronger effect = higher value
# [6] = biological target: Mitogen-activated protein kinase 7 (Homo sapiens) (UniProt Q13164); assay: Gal4-ERK5 driven luciferase induction – cell-based, HTS, primary screen (AID 1508626;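 active = luciferase signal above three times the same-plate solvent-only control wells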;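 note: luciferase driven by Gal4-ERK5 fusion binding five Gal4 sites before minimal TATA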); settings: HeLa Gal4-ERK5 transactivation, 18 h, at 5 µM, stronger effect = higher value
# Chain of Mitogen-activated protein kinase 7 (Homo sapiens) (Q13164 whole entry, looked up, the tested form may be a part): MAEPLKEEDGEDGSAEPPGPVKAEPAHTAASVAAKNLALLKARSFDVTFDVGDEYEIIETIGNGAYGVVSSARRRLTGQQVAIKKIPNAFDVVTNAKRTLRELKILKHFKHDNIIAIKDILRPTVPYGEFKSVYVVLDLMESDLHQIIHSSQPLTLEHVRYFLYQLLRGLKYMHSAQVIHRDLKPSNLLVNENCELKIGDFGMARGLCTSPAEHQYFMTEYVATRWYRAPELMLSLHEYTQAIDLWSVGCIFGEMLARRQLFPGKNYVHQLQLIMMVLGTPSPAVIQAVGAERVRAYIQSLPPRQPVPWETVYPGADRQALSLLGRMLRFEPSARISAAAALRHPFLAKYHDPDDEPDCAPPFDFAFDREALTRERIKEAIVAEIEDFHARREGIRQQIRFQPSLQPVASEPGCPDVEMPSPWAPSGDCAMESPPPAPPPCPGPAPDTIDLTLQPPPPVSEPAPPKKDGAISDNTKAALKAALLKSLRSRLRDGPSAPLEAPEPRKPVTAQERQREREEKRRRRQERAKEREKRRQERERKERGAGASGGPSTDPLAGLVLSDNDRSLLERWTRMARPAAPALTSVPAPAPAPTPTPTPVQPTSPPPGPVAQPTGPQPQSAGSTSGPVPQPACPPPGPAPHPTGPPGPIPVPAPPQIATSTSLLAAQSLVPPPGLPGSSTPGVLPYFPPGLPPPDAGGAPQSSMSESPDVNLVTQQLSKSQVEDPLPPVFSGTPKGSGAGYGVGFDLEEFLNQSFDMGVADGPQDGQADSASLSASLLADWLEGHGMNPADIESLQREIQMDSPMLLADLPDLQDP
# [7] = growth inhibition, single agent or in combination, cell-based, chromothripsis tumors, cisplatin or BGB combos (AID 1671449); settings: LFS_MB_P medulloblastoma cells;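 note: cells exposed for 96 hours; 0% = vehicle DMSO and 100% = killing by high DMSO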
# [8] = growth inhibition, single agent and combos, cell-based, chromothripsis tumors, cisplatin or BGB combos (AID 1671450); settings: HDN33 neuroblastoma cells, stronger effect = higher value;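 note: cells exposed to compound for four days; 0% = vehicle DMSO and 100% = cell killing by high DMSO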
# [9] = growth inhibition, single agents and combos, ICB984, cell-based, cisplatin or BGB combos, synergistic combos for chromothripsis tumors (AID 1671451; call rule not given here;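 note: cells exposed for 96 hours before readout; 0% = vehicle DMSO and 100% = killing by high DMSO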); settings: ICB984 medulloblastoma cells, drug combinations, stronger effect = higher value
# [10] = growth inhibition, single agents and combos, LFS_MB_1R, cell-based, cisplatin or BGB combos, synergistic combos for chromothripsis tumors (AID 1671452); settings: LFS_MB_1R medulloblastoma cells, stronger effect = higher value;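 note: cells exposed for 96 hours before readout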
# [11] = growth inhibition, single agents and combos, HTB85, cell-based, BGB or cisplatin IC20 combos, synergistic combos for chromothripsis tumors (AID 1671453); settings: HTB85 osteosarcoma cells, drug combinations, stronger effect = higher value;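 note: cells exposed for 96 hours before readout; 0% = vehicle DMSO and 100% = high DMSO killing control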
# [12] = growth inhibition, single agents and combos, CRL2098, cell-based, BGB or cisplatin IC20 combos, synergistic combos for chromothripsis tumors (AID 1671454); settings: CRL2098 osteosarcoma cells, drug combinations, stronger effect = higher value;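 note: cells exposed for 96 h before readout; 0% = vehicle DMSO and 100% = killing by high DMSO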
# [13] = growth inhibition, single agents and combos, HD-MB03, cell-based, BGB or cisplatin IC20 combos, synergistic combos for chromothripsis tumors (AID 1671455; in the data active = inhibition above about 83%;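 note: 0% = vehicle DMSO and 100% = high DMSO as cytotoxic control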); settings: HD-MB03 medulloblastoma cells, stronger effect = higher value
# [14] = growth inhibition, single agents and combos, UWB1.289, cell-based, BGB or cisplatin combos, synergistic combos for chromothripsis tumors (AID 1671456); settings: UWB1.289 ovarian carcinoma cells, stronger effect = higher value;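 note: cells exposed to compound for four days; 0% = vehicle DMSO and 100% = killing by high DMSO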
# [15] = growth inhibition, single agents and combos, LFS_MB_2R, cell-based, cisplatin combos, synergistic combos for chromothripsis tumors (AID 1671457); settings: LFS_MB_2R medulloblastoma cells, stronger effect = higher value;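 note: cells exposed to compound for four days before readout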
# [16] = growth inhibition, MDA-MB-436, cell-based, BGB or cisplatin combos, synergistic combos for chromothripsis tumors (AID 1671458; call rule not given here;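 note: cells exposed for 96 hours; 0% = vehicle DMSO and 100% = killing by high DMSO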); settings: MDA-MB-436 breast carcinoma growth inhibition, drug combinations, stronger effect = higher value
# [17] = BT084 cell growth, single and combined drugs, ICGC_MB145, cisplatin and BGB IC40 combos (AID 1671461); settings: BT084 medulloblastoma cells, drug combinations, stronger effect = higher value;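 note: cells exposed to drugs for 96 hours; 0% = vehicle DMSO and 100% = high DMSO full killing control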
# [18] = RCMB18 cell growth, single agent and combined, cisplatin and BGB IC40 combos (AID 1671462); settings: RCMB18 medulloblastoma cells, stronger effect = higher value;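 note: cells exposed to compound for four days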
# [19] = CRL1545 cell growth, single agent and combined, cisplatin and BGB IC20 combos (AID 1671464); settings: CRL1545 osteosarcoma cells, stronger effect = higher value;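 note: cells exposed to compound for 96 hours before readout; 0% = vehicle DMSO and 100% = high DMSO killing control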
# [20] = measured here: combination with BGB IC40, at 0.05 µM
# [21] = measured here: with BGB IC20 combination, at 0.5 µM
# [22] = measured here: with cisplatin IC20 combination, at 0.5 µM
# [23] = measured here: combination with cisplatin, at 0.5 µM
# [24] = measured here: combination with cisplatin, at 5 µM
compound,measurement,setting,value
COc1cc(Nc2c(C#N)cnc3cc(OCCCN4CCN(C)CC4)c(OC)cc23)c(Cl)cc1Cl,SSMD,[1],-18.3
same,cell count,[1],5030
same,plate-normalised HSF1 focus index,[1],0.345 (active)
COc1cc(NCc2ccc3nc(N)nc(N)c3c2C)cc(OC)c1OC,AC50,[2],7.42 µM (active)
CCCCC(CC)COC(=O)C(C#N)=C(c1ccccc1)c1ccccc1 (configuration not stated),remaining NAD,[3],10 nM (inactive)
COC(=O)C1=C(C)NC(C)=C(C(=O)OCCN2CCN(C(c3ccccc3)c3ccccc3)CC2)C1c1cccc([N+](=O)[O-])c1 (configuration not stated),AC50,[2],8.33 µM (active)
same,remaining NAD,[3],10 nM (inactive)
C#Cc1cccc(Nc2ncnc3cc(OCCOC)c(OCCOC)cc23)c1,SSMD,[1],2.72
same,cell count,[1],6730
same,plate-normalised HSF1 focus index,[1],1.14 (inactive)
C[C@@H]1C[C@H]2[C@@H]3CCC4=CC(=O)C=C[C@]4(C)[C@@]3(Cl)[C@@H](O)C[C@]2(C)[C@@]1(OC(=O)c1ccco1)C(=O)CCl,fluorescence slope change,[4],21.4% (inactive)
same,survival,[5],4.67 (inactive)
same,remaining NAD,[3],10 nM (inactive)
COc1nc(N)nc2c1ncn2[C@@H]1O[C@H](CO)[C@@H](O)[C@@H]1O,remaining NAD,[3],10 nM (inactive)
O=C(OC1C[C@H]2CC[C@@H](C1)[N+]21CCCC1)C(O)(c1ccccc1)c1ccccc1 (some centres not stated),remaining NAD,[3],10 nM (inactive)
O=c1[nH]c(=O)n([C@H]2C[C@H](O)[C@@H](CO)O2)cc1C(F)(F)F,outcome,[2],inactive
same,remaining NAD,[3],10 nM (inactive)
same,luciferase signal,[6],36 AU (inactive)
same,inhibition,"[7]; at 0.5 µM, stronger effect = higher value",36.4% (inactive)
same,inhibition,"[7]; measured here: combination with BGB IC20, at 0.005 µM",-2.27%
same,inhibition,"[7]; measured here: combination with BGB IC40, at 0.005 µM",-21%
same,inhibition,[7]; [20],-26.7%
same,inhibition,"[7]; measured here: combination with cisplatin, at 0.5 µM, stronger effect = higher value",71.9%
same,inhibition,"[7]; measured here: combination with cisplatin, at 5 µM, stronger effect = higher value",-10%
same,inhibition,"[8]; BGB combo, at 5 µM",76.1%
same,inhibition,[8]; at 0.5 µM,-26.4% (inactive)
same,inhibition,"[8]; cisplatin combo, at 5 µM",74.4%
same,inhibition,[8]; [21],-34.8%
same,inhibition,[8]; [22],-33.1%
same,inhibition,"[8]; single agent, at 5 µM",78.3%
same,inhibition,"[9]; BGB IC20 combo, at 0.005 µM",-20%
same,inhibition,"[9]; BGB IC40 combo, at 0.005 µM",-34.3%
same,inhibition,"[9]; BGB IC40 combo, at 0.05 µM",-24%
same,inhibition,[9]; at 0.5 µM,-27.9% (inactive)
same,inhibition,"[9]; cisplatin combo, at 0.05 µM",-27.5%
same,inhibition,"[9]; cisplatin combo, at 0.5 µM",-36.1%
same,inhibition,"[9]; cisplatin combo, at 5 µM",-29.6%
same,inhibition,"[9]; measured here: 5 uM single agent, at 5 µM",-19.3%
same,inhibition,[10]; at 0.5 µM,-42% (inactive)
same,inhibition,[10]; [20],-48.3%
same,inhibition,[10]; [23],-37.1%
same,inhibition,[10]; [24],-50.8%
same,inhibition,[11]; at 0.5 µM,-26.4% (inactive)
same,inhibition,"[11]; measured here: with BGB IC20, at 0.5 µM",-56.9%
same,inhibition,"[11]; measured here: with BGB IC20, at 5 µM",-39.6%
same,inhibition,"[11]; measured here: with cisplatin IC20, at 0.5 µM",-12.8%
same,inhibition,"[11]; measured here: with cisplatin IC20, at 5 µM",1.86%
same,inhibition,"[11]; single agent, at 5 µM",7.02%
same,inhibition,[12]; at 0.5 µM,-101% (inactive)
same,inhibition,"[12]; measured here: combination with BGB at IC20, at 0.5 µM",-90.6%
same,inhibition,"[12]; measured here: combination with cisplatin at IC20, at 0.5 µM",-100%
same,inhibition,[13]; at 0.5 µM,46.7% (inactive)
same,inhibition,"[13]; measured here: combo with BGB at IC20, at 0.5 µM",44.2%
same,inhibition,"[13]; measured here: combo with cisplatin at IC20, at 0.5 µM",72.4%
same,inhibition,[14]; at 0.5 µM,-11.1% (inactive)
same,inhibition,"[14]; measured here: inhibition with BGB combination, at 0.05 µM",-14.4%
same,inhibition,"[14]; measured here: inhibition with cisplatin combination, at 0.05 µM",-6.35%
same,inhibition,[15]; at 0.5 µM,-13.5% (inactive)
same,inhibition,[15]; [23],-15.3%
same,inhibition,[15]; [24],-85.8%
same,inhibition,[16]; at 0.5 µM,-22.5% (inactive)
same,inhibition,"[16]; measured here: BGB combination, at 0.5 µM",-18.8%
same,inhibition,"[16]; measured here: BGB combination, at 5 µM",1.19%
same,inhibition,"[16]; measured here: cisplatin combination, at 0.5 µM",-44.6%
same,inhibition,"[16]; measured here: cisplatin combination, at 5 µM",12.8%
same,inhibition,[17]; at 0.5 µM,-27.4% (inactive)
same,inhibition,"[17]; cisplatin combination, at 0.5 µM",-13.4%
same,inhibition,"[17]; cisplatin combination, at 5 µM",-12.4%
same,inhibition,"[17]; measured here: BGB IC40 combination 0.05 uM, at 0.05 µM",-6.58%
same,inhibition,"[17]; single agent, at 5 µM",-41.3%
same,inhibition,[18]; at 0.5 µM,-14.2% (inactive)
same,inhibition,"[18]; cisplatin combo, at 5 µM",-41.9%
same,inhibition,"[18]; measured here: BGB IC40 combination, at 0.05 µM",-13.9%
same,inhibition,[18]; [23],-28.5%
same,inhibition,"[18]; single agent, at 5 µM",-39.2%
same,inhibition,[19]; at 0.5 µM,-43.3% (inactive)
same,inhibition,[19]; [21],-61.7%
same,inhibition,[19]; [22],-37.1%
same,inhibition,"[19]; single agent, at 0.05 µM",-89%
same,inhibition,"[19]; single agent, at 5 µM",33.7%
O=C(O)c1c(Cl)c(Cl)c(Cl)c(Cl)c1-c1c2cc(I)c(=O)c(I)c-2oc2c(I)c(O)c(I)cc12,AC50,[2],6.61 µM (active)
O=C(O)c1nc(=O)[nH]c(=O)[nH]1,outcome,[2],inactive
